In PubChem BioAssay AID1259415 (National Center for Advancing Translational Sciences (NCATS), 2018):
Hit rate of the full screen: of about 410,000 compounds, about 18,000 (4.4%) were called active. Inconclusive results (about 7%) are left out. Shown is part of a subset that was picked to be rich in actives. Values without a mark were called inactive. Rule as the data show it: active = activity change below about -60%; inconclusive = no clear call, values can overlap the other calls; inactive = above about -39%.

Test: qHTS Assay for inhibitors of the human cytomegalovirus (HCMV)
Settings: HFF cells, HCMV-luciferase reporter, 72 h; at 57.5 µM; hits give low values
How it was run: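 Two-dose cell screen: HFF monolayers treated with compounds and infected with luciferase-expressing HCMV at 1 PFU/cell, 72 h at 37C, then lysed for luciferase measurement.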
% is scaled to controls: 0 for no effect and ±100 for the full control effect.

Row | SMILES | activity change, negative = inhibition
1 | Cn1cncc1-c1cc2cnc(Nc3ccc(OC(F)(F)F)cc3)cc2[nH]1 | -21.4%
2 | Cc1noc(/C=C/c2ccco2)c1S(=O)(=O)N1CCC(C(=O)N2CCc3ccccc32)CC1 | 47.1%
3 | Cc1cccc(C(=O)N2c3nc(-c4ccco4)nn3C3(CCCCC3)[C@@H]3CCCC[C@@H]32)c1 | -17.9%
4 | Cc1ccc(-n2nnnc2CNC(=O)c2ccccc2C)cc1C | -15.5%
5 | CCOc1ccc(S(=O)(=O)c2cn(Cc3ccc(OC)cc3)c3ccc(F)cc3c2=O)cc1 | 5.49%
6 | CCOC(=O)c1cccc(NC(=O)c2cc(S(=O)(=O)N3CCCC(C)C3)cn2C)c1 (centres undefined) | -10.5%
7 | CCc1c(C)nc2c(OC)cccc2c1Cl | -75.4% (active)
8 | Cc1cn(C)c(CC(=O)NCc2ccccc2)c1C(=O)O | 16.2%
9 | Cn1c(NC(=O)c2ccccc2)nc2ccccc21 | -84.9% (active)
10 | Cc1cccc(N2CCN(S(=O)(=O)c3ccc4[nH]c5c(c4c3)CCCCC5)CC2)c1C | 16.6%
11 | COc1ccc(Sc2ccc(NC(=O)c3cccc(Cl)c3)cc2C#N)cc1 | -22.8%
12 | CCCN1C(=O)C(O)(CC(=O)c2ccc(CC)cc2)c2cc(Br)ccc21 (centres undefined) | -70.2% (active)
13 | CC(C)CCC(C)NC(=O)c1ccc2nccnc2c1 (centres undefined) | 43%
14 | CCCc1cc(=O)n2[nH]c(C)c(-c3ccc(Cl)cc3)c2n1 | 4.01%
15 | COc1ccc(C(=O)c2c3ccc([N+](=O)[O-])cc3[n+]([O-])n2CCCN)cc1 | -65.8% (active)
16 | CCOC(=O)c1cc2cc(OC)ccc2n1C1CCN(C)CC1 | -32.2%
17 | COC(=O)c1cc(NC(=O)c2cnc(SC)nc2-c2ccccc2)cc(C(=O)OC)c1 | 22.8%
18 | COC(=O)CNC(c1ccccc1Cl)c1cc(Br)ccc1NC(=O)CCN1CCOCC1 (centres undefined) | -21.3%
19 | COc1ccc(-c2noc(CCCC(=O)NC3CCCC3)n2)cc1OC | -17%
20 | COc1ccc(OC)c(-c2noc(N3CCN(c4cc(Cl)ccc4C)CC3)n2)c1 | -0.0922%
21 | Cc1cc(Nc2cccc(C(F)(F)F)c2)nc2ccc(NC(=O)c3ccc(=O)[nH]c3)cc12 | -15.4%
22 | O=C(NC(Cc1ccccc1)C(=O)O)/C(=C\c1ccccc1)NC(=O)c1ccco1 (centres undefined) | 54.3%

Row | SMILES | activity change, negative = inhibition
23 | Cc1cc2ccccc2n1CCNC(=O)c1ccc(F)cc1 | 0.319%
24 | Cc1cccc(-n2ncc(C(=O)N3CCN(c4ccc(Cl)cc4)CC3)c2C2CCN(C(=O)OC(C)(C)C)CC2)c1 | 0%
25 | CCC1CCCCN1S(=O)(=O)c1ccc(NC(=O)c2cc(=O)c3ccccc3o2)cc1 (centres undefined) | -21.4%
26 | N#C[C@]1(S(=O)(=O)c2ccccc2)C[C@@H]2ON=C(c3cccc(Br)c3)[C@@H]2C1 | -79.5% (active)
27 | COc1ccc(S(=O)(=O)N2CCN(C(=S)NCC3CCCO3)CC2)cc1OC (centres undefined) | 4.06%
28 | COc1ccc(CNC(=O)c2cc3cccc(OC)c3oc2=O)cc1 | -88.7% (active)
29 | COCCn1c(C)cc(C(=O)COC(=O)CNC(=O)c2ccco2)c1C | 0%
30 | Cc1ccc(C(=O)CC2(O)C(=O)N(CCc3ccccc3)c3ccc(Br)cc32)cc1 (centres undefined) | -97.7% (active)
31 | COc1ccc(C)cc1-n1c(-c2ccc(C)cc2)cc2c1CC(C)(C)CC2=O | 5.24%
32 | CC[C@@H](C)[C@@H](C(=O)N1CCN(C(=O)OC(C)(C)C)CC1)n1cc(CCC(=O)O)nn1 | 14.7%
33 | O=C(CC1Oc2ccccc2NC1=O)NCc1ccc(F)cc1 (centres undefined) | -9.67%
34 | CCSc1nnc(NC(=O)c2cc(=O)c3cc(C)c(C)cc3o2)s1 | 1.6%
35 | NC(=O)C1CCN(C(=O)c2ccc(F)c(S(=O)(=O)N3CCOCC3)c2)CC1 | -6.8%
36 | CC(C)(C)Nc1nc(-c2ccccn2)nc2ccccc12 | -100% (active)
37 | O=C(CCn1nnc2ccccc21)OCC(=O)c1ccc([N+](=O)[O-])cc1 | 2.27%
38 | COc1ccc(CNC(=O)c2ccc(NC(=O)N3CC4CCCN4c4ccccc43)cc2)cc1 (centres undefined) | -1.77%
39 | CC(=O)Nc1ccc(S(=O)(=O)NC2(C(F)(F)F)C(=O)NC(C)=C2C#N)cc1 (centres undefined) | -29.9%
40 | CN(C)C(CNC(=O)c1cccc(S(=O)(=O)Nc2ccc(Br)cc2)c1)c1ccco1 (centres undefined) | -19.6%
41 | O=C(Nc1ccccc1N1CCCC1)c1ccc(F)c(S(=O)(=O)N2CCOCC2)c1 | -11.8%
42 | Cc1ccc(C(=O)Nc2ccc3[nH]c(=O)c(=O)[nH]c3c2)cc1 | -0.693%
43 | Cc1ccc(/C=C(\C#N)C(=O)Nc2cc(C)ccc2C)cc1 | -15.9%
44 | COc1ccc(N2C(=O)CCC(C(=O)N(C)C3CCCCC3)C2c2ccc(OC)c(OC)c2)cc1 (centres undefined) | -12.4%
